# Screening results (PubChem BioAssay)
# GIRK2 act: Activators of human GIRK2-containing channels | P48051 | HEK293 GIRK2/NPY4 cells, thallium flux fluorescence | 34,000 tested, under 10 active | activation (% efficacy), % for hits at 75 µM;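 active means primary screen hit, no activity in plain HEK293 cells, and in GIRK2-only cells above 5% efficacy rising with concentration; inactive means the rest, including fluorescent compounds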;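 further: efficacy is normalized control-subtracted fluorescence 15 s after thallium addition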
# GluA2 TARP mod: modulates AMPAR-stargazin complexes | O88602+P19491 | calls only at 30 µM | hit rate 3.5% among 40,000 | HEK293 GluA2+stargazin, membrane potential dye (FDSS), glutamate EC50; hits were called plate by plate, in both directions;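 active means any of four per-well response measures lying three or more SD from its plate-wide compound average, in either direction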
# Target sequence (O88602 whole entry, looked up): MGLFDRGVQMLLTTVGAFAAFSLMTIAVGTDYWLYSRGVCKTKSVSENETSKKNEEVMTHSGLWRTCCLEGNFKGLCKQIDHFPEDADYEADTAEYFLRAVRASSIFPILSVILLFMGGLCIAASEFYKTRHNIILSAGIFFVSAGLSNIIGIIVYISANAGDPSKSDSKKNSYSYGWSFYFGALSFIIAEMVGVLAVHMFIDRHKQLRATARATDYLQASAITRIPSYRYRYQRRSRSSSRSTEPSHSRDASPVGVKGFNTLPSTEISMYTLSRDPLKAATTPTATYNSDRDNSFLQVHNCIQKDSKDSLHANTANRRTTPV
# Target sequence (P19491 whole entry, looked up): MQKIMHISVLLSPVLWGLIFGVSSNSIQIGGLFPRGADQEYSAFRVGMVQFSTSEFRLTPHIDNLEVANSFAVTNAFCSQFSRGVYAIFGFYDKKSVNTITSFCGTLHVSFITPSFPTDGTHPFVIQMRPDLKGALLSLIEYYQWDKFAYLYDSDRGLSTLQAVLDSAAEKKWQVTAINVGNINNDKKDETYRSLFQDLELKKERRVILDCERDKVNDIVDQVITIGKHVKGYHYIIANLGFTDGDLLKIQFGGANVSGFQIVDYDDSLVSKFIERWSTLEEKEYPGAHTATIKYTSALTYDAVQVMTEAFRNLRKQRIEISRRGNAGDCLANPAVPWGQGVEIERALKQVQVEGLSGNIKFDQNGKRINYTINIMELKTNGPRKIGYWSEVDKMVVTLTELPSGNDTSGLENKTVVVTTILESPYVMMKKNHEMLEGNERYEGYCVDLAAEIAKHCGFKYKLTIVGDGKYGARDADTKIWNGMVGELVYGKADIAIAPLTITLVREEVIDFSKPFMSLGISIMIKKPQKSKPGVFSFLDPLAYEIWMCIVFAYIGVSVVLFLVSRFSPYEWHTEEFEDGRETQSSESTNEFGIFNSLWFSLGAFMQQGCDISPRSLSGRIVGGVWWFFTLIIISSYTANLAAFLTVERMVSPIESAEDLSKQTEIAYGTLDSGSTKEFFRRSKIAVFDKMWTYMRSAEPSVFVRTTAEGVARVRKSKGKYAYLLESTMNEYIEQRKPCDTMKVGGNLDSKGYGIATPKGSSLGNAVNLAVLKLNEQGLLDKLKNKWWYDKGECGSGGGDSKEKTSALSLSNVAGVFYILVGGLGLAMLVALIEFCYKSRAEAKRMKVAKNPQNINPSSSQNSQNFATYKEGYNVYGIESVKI
# Calls only; n = inactive; x = no result given; + = active, no number. Shown is part of a subset that was picked to be rich in hits.
SMILES,GIRK2 act,GluA2 TARP mod
O=S(=O)(NCC(O)c1ccsc1)c1c(F)cccc1F (stereo unspecified),n,n
O=S(=O)(NCC(O)(c1ccco1)C1CC1)c1ccc(F)c(Cl)c1 (stereo unspecified),n,+
COc1cccc(Nc2nnc(CC(=O)NCc3ccccc3F)s2)c1,n,x
O=C(c1ccc([N+](=O)[O-])o1)N(CCN1CCOCC1)c1nc2c(F)cccc2s1,n,+
Cc1ccc(Nc2ccc(NC(=O)c3ccc4c(c3)OCO4)cc2)nn1,n,n
COc1ccc(CCNC(=O)COc2ccc(C(C)C)c(C)c2)cc1OC,n,+
O=C(O)CCN1CCN(Cc2ccc(Cl)cc2)CC1,n,+
CCN(C1CCCCC1)S(=O)(=O)c1ccc(C(=O)Nc2ncnc3sccc23)cc1,n,+
c1ccc(N2CCN(c3nc(NCc4ccco4)c4ccccc4n3)CC2)cc1,x,n
Cc1ccc(CNC(=O)Cn2cnc(-c3ccc(C)cc3)cc2=O)cc1,n,n
Cc1cc(C(=O)Nc2nn(C)c3c2C(c2ccco2)CC(=O)N3)c(C)o1 (stereo unspecified),n,n
COc1ccc(N2CCN(c3nc4c(c(=O)[nH]c(=O)n4C)n3CC(=O)c3ccccc3)CC2)cc1,x,n
Cc1cc(C)c(S(=O)(=O)N2CCN(Cc3ccccc3)CC2)c(C)c1N(C)S(C)(=O)=O,x,n
COc1ccc2c(=O)c(Oc3ccc(C(=O)NC4CC4)cc3)c(C)oc2c1,n,n
CCNC(=O)C1Cc2ccccc2N1C(=O)c1ccc(Cl)cc1 (stereo unspecified),n,n
O=C1c2cccc3cccc(c23)C(=O)N1CCc1ccc(S(=O)(=O)N2CCOCC2)cc1,x,n
O=C(NCCOc1ccc2nnc(-c3cccc(F)c3)n2n1)c1cc(-c2ccccc2)n[nH]1,n,+
Cc1ccc(NS(=O)(=O)c2ccc(F)cc2)cc1N1CCCCC1=O,n,+
COc1ccc(S(=O)(=O)N2CCCOC2CNC(=O)C(=O)NCCN(C)C)cc1 (stereo unspecified),x,n
CCOCCn1c(=O)c2c(nc3n2CC(C)CN3c2ccc(Br)cc2)n(C)c1=O (stereo unspecified),x,n
COc1ccc(NC(=O)NCCNc2cc(-n3ccnc3C)ncn2)c(C)c1,n,n
O=C(c1ccc(S(=O)(=O)N2CCOCC2)o1)N1CCc2ccccc2C1,n,n
Cc1ccnc(NC(=O)Cc2cc(-c3ccccc3F)on2)c1,n,+
COC(=O)c1c(NC(=O)c2ccco2)sc2c1CC(C)(C)NC2(C)C,n,+
COc1ccc(/C=C/C(=O)c2cc(C)ccc2O)c(OC)c1,x,n
SMILES,GIRK2 act,GluA2 TARP mod
Cc1cnc2c(c1SCC(=O)Nc1ccc(C(N)=O)cc1)c(=O)n(C)c(=O)n2C,n,n
COc1ccc(C(CNC(=O)C(=O)NC2CCCC2)N2CCOCC2)cc1 (stereo unspecified),n,n
COc1ccc(S(=O)(=O)N2CCN=C2SCc2ccccc2F)cc1,x,+
COc1cc([N+](=O)[O-])ccc1NC(=O)c1ccc(=O)n(Cc2ccccc2F)c1,n,+
Cc1cccn2c(=O)c(C=NCCO)c(NCc3ccco3)nc12,x,+
O=C(NCC(c1ccc(F)cc1)N1CCOCC1)C1CCCCC1 (stereo unspecified),x,+
O=C(CCCS(=O)(=O)c1ccc(Cl)cc1)Nc1nc(-c2cccc([N+](=O)[O-])c2)cs1,n,n
O=S(=O)(NCC#CCN1CCc2ccccc2C1)c1ccc2ccccc2c1,n,n
COc1ccc(S(=O)(=O)N2CCN(c3ccc(-c4cccnc4)nn3)CC2)cc1OC,n,n
O=C(NCC(c1ccco1)N1CCOCC1)C1CC=CCC1 (stereo unspecified),n,+
NC(=O)c1ccccc1NC(=O)CCn1cnc2c(cnn2-c2ccc(F)cc2)c1=O,n,x
O=C(CSc1nc(=O)n(CC2CCCO2)c2c1CCCC2)NCc1ccc(F)cc1 (stereo unspecified),n,n
Cc1cc(=O)[nH]c(SCC(=O)N2CCN(C(c3ccccc3)c3ccccc3)CC2)n1,x,n
COc1ccc(S(=O)(=O)NCC2CCN(Cc3ccccc3)CC2)c(C)c1,n,n
O=C(NCc1cccs1)NCC1CCN(C(=O)c2cc3ccccc3o2)CC1,n,n
CCCCCNC(=O)CCc1csc(NS(=O)(=O)c2ccc(F)cc2)n1,n,n
COc1cccc(NC(=O)NCC2(c3cccs3)CC2)c1,n,+
CCOc1ccccc1C(=O)NC1CC(=O)N(c2ccccc2)C1 (stereo unspecified),x,n
COC(=O)c1sccc1S(=O)(=O)N(CC(=O)Nc1ccc(OC)cc1)c1ccc(Cl)cc1,n,+
O=C(NCc1ccccc1)N1CCN(c2ccc3nnc(-c4ccco4)n3n2)CC1,n,+
O=S(=O)(NCCNc1ccc(Nc2ccccn2)nn1)c1ccc(F)cc1,n,n
